An excerpt weighted towards active compounds, which were near 3.1% of everything screened.
TexasRed fluor – counter-screen for TRb-SRC2 inhibitors: fluorescence interference. Potency, µM (highest dose often 106 µM), for inactives: at the highest dose fluorescence change, negative = quenching. AID 1479. TRb/SRC2 Texas Red total fluorescence interference. 280,000 compounds, 0.29% hits; active = well fitted curve in either direction with a large enough effect; inconclusive = small, poorly fitted or top-dose-only effect
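Human TRβ ligand-binding domain (0.6 uM) and Texas Red SRC2 peptide (20 nM) in Tris buffer with 1 uM T3 and 5% DMSO were incubated with pinned compound for 5 hr at ambient temperature. Total fluorescence was computed as S + 2P (555/632 nm).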
Tau fibril ThT – tau fibrillization inhibition (ThT binding); AID 1460; recombinant tau K18 P301L, heparin-induced fibrillization, ThT fluorescence; 270,000 compounds, 2.1% hits; Potency, µM (top dose mostly 57.4 µM), without a hit: top-dose activity, negative = inhibition, hits mostly inhibitors; note: nearly all actives have a fitted effect of over 55% in size
Target sequence (P10636 561-689 P618L limits assumed): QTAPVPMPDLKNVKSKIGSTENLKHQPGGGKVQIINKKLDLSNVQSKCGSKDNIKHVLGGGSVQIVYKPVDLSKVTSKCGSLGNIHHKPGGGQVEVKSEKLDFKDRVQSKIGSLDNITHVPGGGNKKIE
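Aggregation was driven by heparin (20 uM final) acting on recombinant tau […] bearing P301L in 100 mM sodium acetate pH 7; fibrils were detected with Thioflavin T.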
TRb SRC2 PPI – inhibitors of human thyroid hormone receptor beta-SRC2 interaction. TRbeta-SRC2 peptide binding, fluorescence polarization; receptor liganded with 1 µM T3. Potency, µM (top dose mostly 106 µM), without a hit: top-dose activity change, negative = inhibition, actives largely listed as inhibitors. 280,000 compounds, 0.065% hits;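 note: plate controls were bound peptide for no effect and peptide without receptor for full effect; nearly all actives have a fitted effect of over 50% in size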
Target sequence (P10828 whole entry, looked up): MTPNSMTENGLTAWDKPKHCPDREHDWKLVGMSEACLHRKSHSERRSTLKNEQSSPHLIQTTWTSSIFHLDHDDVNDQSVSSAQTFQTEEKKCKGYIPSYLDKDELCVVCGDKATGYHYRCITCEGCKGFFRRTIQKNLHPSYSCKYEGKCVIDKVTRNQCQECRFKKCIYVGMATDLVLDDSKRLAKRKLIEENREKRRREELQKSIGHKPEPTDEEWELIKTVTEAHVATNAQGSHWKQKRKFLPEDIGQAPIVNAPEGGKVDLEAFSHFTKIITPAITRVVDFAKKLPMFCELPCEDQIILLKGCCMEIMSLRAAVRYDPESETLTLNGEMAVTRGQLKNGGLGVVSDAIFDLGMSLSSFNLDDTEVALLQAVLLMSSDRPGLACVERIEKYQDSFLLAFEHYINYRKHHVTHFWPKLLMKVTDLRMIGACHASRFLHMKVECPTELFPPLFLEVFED
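Fluorescence polarization of 20 nM Texas Red SRC2 peptide (20-aa NR interaction domain) bound to 0.6 uM human TRb ligand-binding domain, with 1 uM T3, after 5 hr at ambient temperature; inhibition seen as decreased polarization.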
Tau fluor counter – counter-screen for tau fibril formation inhibitors; tau K18 P301L Alexa594 fluorescence, heparin fibrillization; Potency, µM (titrated, usually from 57.7 µM), for inactives: at the top dose activity change, negative = decrease; 280,000 compounds, 0.93% hits; AID 1463; note: nearly all actives have a fitted effect of over 55% in size
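Human tau K18 P301L (15 uM unlabeled, 0.24 uM Alexa 594-labeled) in 100 mM sodium acetate pH 7 with 20 uM heparin, 6 hr at 37 C. ThT 30 uM added, 1 hr ambient; Alexa 594 FP and total fluorescence read at 555/632 nm.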
Tau FP inhib – blocks human tau fibril formation measured by polarization | P10636 | K18 P301L tau heparin fibrillization, Alexa594 FP, 6 h | Potency, µM (series often up to 57.7 µM), inactives show at the top dose activity, negative = inhibition, hits mostly inhibitors | 280,000 compounds, 0.39% hits | AID 1468; note: nearly all actives have a fitted effect of over 55% in size
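Read-out: fluorescence polarization of Alexa 594-labeled tau (0.24 uM), 555 nm excitation, 632 nm emission. Mixtures held 15 uM unlabeled K18 P301L, compound and 20 uM heparin, pH 7 acetate buffer, incubated 6 hr at 37 C.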
Active calls of the source: *; ? = inconclusive; . = no result given; [ ] = dose if it differs, or a comment. Unless noted, calls come from the whole dose curve; as a rule, active = well fitted curve in the direction sought with a large enough effect; inconclusive = small, poorly fitted or top-dose-only effect, or another doubt; inactive = no such curve, though single readings can be large; an effect the other way counts as inactive or inconclusive. Unless noted, % is set by controls: 0 for no effect and ±100 for the full control effect; potency is the fitted concentration of half-maximal effect.

SMILES	TexasRed fluor	Tau fibril ThT	TRb SRC2 PPI	Tau fluor counter	Tau FP inhib
COc1ccc(NC(=S)NNc2ccc([N+](=O)[O-])cc2S(=O)(=O)Nc2ccc(C)cc2C)cc1	0.9%	31.6µM*	-1.0%	14.1µM*[quencher]	-5.1%
Cn1cccc1/C=C1\CCC/C(=C\c2cccn2C)C1=O	-0.8%	5.01µM*	8.8%	?	8.4%
COc1ccc(-c2nc(SCC(=O)Nc3ccc4c(c3)OCO4)c(-c3ccc(OC)cc3)[nH]2)cc1	-13.5%	-10.0%	-3.6%	?	2.9%
O=c1c2ccccc2sn1-c1nccs1	-2.3%	15.8µM*	3.1%	-20.7%	?
O=C=Nc1ccc(Cl)c(Cl)c1	-4.6%	.	-4.6%	.	.
CCc1ccc(NC(=O)Nc2ccccc2OCc2cc(=O)n3ccccc3n2)cc1	-1.3%	-12.4%	-4.9%	-15.7%	-14.5%
CCOc1ccc(NC(=O)Cn2c(=O)oc3cc(S(=O)(=O)NC4CCCC4)ccc32)cc1	2.8%	-15.5%	4.3%	-27.8%	1.3%
Cc1cccc(-c2nc(C)c(CCNC(=O)c3cccs3)s2)c1	1.4%	?	-3.1%	-17.3%	-10.2%
CCOC(=O)c1c(NC(C)=O)c2c3c(sc2n1Cc1nc(-c2ccccc2Cl)oc1C)CCCC3	17.8µM*[quencher]	-6.6%	-14.3%	-7.0%	-4.8%
O=C(O)C1=CC(=C(c2ccc(O)c(C(=O)O)c2)c2ccc(O)c(C(=O)O)c2)C=CC1=O	?	31.6µM*	?	?	?
COc1ccc(N2CCC(CNC(=S)Nc3cccc(OC)c3)C2)cc1 (stereo unspecified)	1.7%	?	4.2%	11.2µM*[quencher]	12.9%
COC(=O)c1cc2oc3ccccc3c2n1Cc1nc(-c2ccccc2C)oc1C	20µM*[quencher]	-3.7%	-10.6%	-6.0%	-5.1%
CS(=O)(=O)c1ccc(S(=O)CC(=O)Oc2ccc(Cl)cc2)c([N+](=O)[O-])c1 (stereo unspecified)	-4.8%	3.55µM*	-5.3%	-25.5%	?
CC1=NN(c2ccccc2)C(=O)/C1=C\C=C\c1ccccc1	1.1%	28.2µM*	-6.7%	?	?
Nc1cccc2c1C(=O)N(C(=O)/C=C/c1cccc(Br)c1)C2=O	-2.3%	25.1µM*	4.4%	-23.7%	?
O=C(NCc1ccccc1Cl)c1cnc(N2CCOCC2)c2ccccc12	3.6%	-7.4%	0.0%	-16.5%	-7.8%
O=C(CCCc1ccccc1)Nc1cccc(C(=O)O)c1	-1.6%	6.1%	4.7%	3.8%	3.1%
CN1C=C/C(=C\c2cc[n+](C)c3ccccc23)c2ccccc21	-1.5%	14.1µM*	-4.7%	?	?
CC1=NN(c2nc(-c3ccc(C)cc3)cs2)C(=O)C1N=Nc1cccc(C)c1 (stereo unspecified)	-0.9%	2µM*	5.6%	-27.8%	?
Cc1[nH]nc(N)c1N=Nc1ccc(Br)cc1	-1.3%	11.2µM*	3.2%	?	6.2%
Cc1oc(-c2ccccc2)cc1C(=O)Nc1ccc(N(C)C)cc1	1.2%	12.6µM*	-0.9%	14.1µM*[quencher]	4.6%
COc1ccc(N2CCN(c3ncnc4c3cnn4-c3ccc(F)cc3)CC2)cc1	2.1%	-1.3%	1.1%	6.7%	0.6%
CC(C)c1nn2c(=O)cc(COC(=O)c3cccc(NC(=O)COc4ccc(F)cc4)c3)nc2s1	-0.2%	?	-2.8%	-0.7%	0.8%
O=[N+]([O-])c1ccc(Nc2ccc3ccccc3c2)nc1	-9.7%	1.26µM*	-8.1%	?	-8.9%
CCCNC(=O)c1ccc(-n2c(-c3ccccc3)cc3c2CCC(C)C3)cc1 (stereo unspecified)	?	-7.4%	3.2%	?	12.6µM*
SMILES	TexasRed fluor	Tau fibril ThT	TRb SRC2 PPI	Tau fluor counter	Tau FP inhib
CCN(CC)CCCNC(=O)CSc1nc2nc(C)c(Cc3c(F)cccc3Cl)c(C)n2n1	0.1%	-16.4%	-5.7%	-15.5%	-6.1%
Cc1cc(C)c2oc(-c3ccc(Cl)c(NC(=O)c4cccs4)c3)nc2c1	?	?	1.5%	-17.4%	-10.5%
O=C(Nc1ccc2c(c1)OCCO2)c1cc2sccc2n1Cc1ccccc1	-1.8%	-13.2%	-0.2%	14.1µM*[quencher]	-6.4%
Cc1ccc(OC(C)C(=O)N=Nc2c(O)[nH]c3ccc([N+](=O)[O-])cc23)cc1 (stereo unspecified)	-3.6%	?	-0.6%	15.8µM*[quencher]	6.0%
Cn1c(N)c(C(=O)COC(=O)c2cc(-c3ccco3)nc3ccccc23)c(=O)n(Cc2ccccc2)c1=O	-2.9%	12.6µM*	5.8%	?	?
CCN1CCN(c2cc(C)c3cc(NC(=O)c4cc(Br)ccc4Cl)ccc3n2)CC1	-1.6%	?	-2.5%	?	10.8%
Cc1cc2n(n1)C(c1cn(-c3ccccc3)nc1C)Nc1ccccc1-2 (stereo unspecified)	-1.2%	-7.2%	2.5%	-18.9%	-9.4%
CN1CCc2c(sc3c2C(=O)NC(c2ccc(OC(=O)c4ccc(Cl)cc4)cc2)N3)C1 (stereo unspecified)	-2.9%	6.31µM*	-4.3%	-11.9%	-3.7%
OC(COc1ccccc1)Cn1c2ccccc2c2ccccc21 (stereo unspecified)	1.1%	-10.6%	4.5%	?	?
NC(=S)Cc1nc(-c2ccccc2)cs1	-3.1%[53 µM]	20µM*	-3.5%[53 µM]	?	?
CN=c1scc(C)n1/N=C/c1ccc(O)cc1	-1.8%	?	-10.5%	-25.1%	9.9%
CCn1c(O)c(C=C2N=c3ccccc3=N2)sc1=S	0.8%	-17.3%	-6.7%	-11.9%	1.1%
O=C(COc1ccccc1[N+](=O)[O-])N/N=C/c1ccc(O)c([N+](=O)[O-])c1	-1.7%	?	5.0%	-3.8%	6.5%
CC(=O)c1cc(NC(=O)c2ccc(Cl)cc2)c(=O)oc1/C=C/N(C)C	-2.1%	10µM*	-15.6%	-26.5%	?
O=S(=O)(c1ccc(Cl)cc1)c1nc(-c2cccs2)oc1N1CCCCC1	-14.4%	-11.3%	-2.5%	-27.5%	3.3%
COc1ccc(CNc2ncnc3c2nc2n3CCCC2)cc1	17.8µM*[quencher]	4.5%	-4.6%	4.1%	-13.6%
COc1ccc(OC)c(S(=O)(=O)Nc2ccc(O)c3ccccc23)c1	-1.0%	25.1µM*	-11.0%	28.2µM*[quencher]	?
CC(=O)Nc1ccc(Nc2nc(C)c([N+](=O)[O-])c(N(C)c3ccccc3)n2)cc1	-4.9%	15.8µM*	8.4%	17.8µM*[quencher]	?
CC(=O)OCc1cnc(C)c2oc(=O)c(C(=O)Nc3ccc(F)cc3C)cc12	-1.2%	?	-8.3%	-14.8%	-5.1%
COc1cc(S(=O)(=O)Nc2ccccc2)ccc1N=Cc1c(C)[nH]n(-c2ccc(C)cc2)c1=O	5.7%	?	12.1%	?	0.0%
CNC(=O)c1c(NC(=O)Cc2coc3ccc(C)cc23)sc2c1CCCC2	?	?	-0.5%	?	-4.6%
